# Where “and” joins values, the source holds several entries; their conditions need not be identical. Equal values may be shown once. Inconclusive results are not listed. Entries that show only a call come without a potency. More than one record can exist for a structure, and the calls need not agree. Calls of active or inactive are those of the source. Unless noted, calls follow the shape of the dose curve; as a rule, active = well fitted curve in the direction sought with a large enough effect in the repeat runs; inconclusive = weak or mixed curves; inactive = no such curve, though single readings can be large; an effect the other way counts as inactive or inconclusive.
# Experiments:
# [1] = qHTS assay to identify small molecule agonists of the hypoxia (HIF-1) signaling pathway - cell viability counter screen (AID 1224844; calls by dose curve; also: nearly all actives have a fitted effect of over 50% in size; also: potency is read from the fitted curve at half-maximal effect)
# In short: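 HRE-bla ME-180 cells, 2,000/well in 0.5% dialyzed FBS medium, treated 17 h at 37C with compounds. Viability read in the same wells as the bla reporter, by CellTiter-Glo luminescence after 30 min at room temperature.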
# [2] = qHTS assay to identify small molecule agonists of the hypoxia (HIF-1) signaling pathway (AID 1224846; active = well fitted activation curve with a large enough effect in the signal ratio in the repeat runs, not every such curve was filed as active; the % refers to the signal ratio)
# In short: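 HRE-bla ME-180 beta-lactamase reporter cells in medium with 0.5% dialyzed FBS, pre-incubated 5 h then exposed to compounds 17 h at 37C, 5% CO2; reporter induction read with CCF4-AM FRET substrate.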
# [3] = qHTS assay to identify small molecule agonists of H2AX - cell viability counter screen (AID 1224847; calls by dose curve;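 also: wild-type CHO-K1 cells; top concentration of the series differs between compounds; nearly all actives have a fitted effect of over 30% in size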)
# In short: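 Cells plated first: CHO-K1, 1000 per well in 10% FBS medium, incubated overnight at 37C. Then 15-point compound titration added (final DMSO 0.76%) for 3 hr. Finally CellTiter-Glo added and luminescence read.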
# [4] = qHTS assay to identify small molecule antagonists of the estrogen related receptor (ERR) signaling pathway from Tox21 library (AID 1224848); also: nearly all actives have a fitted effect of over 50% in size; also: potency is read from the fitted curve at half-maximal effect
# In short: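 Reading was by luminescence 30 min after ONE-Glo addition. Before that, ERR cells at 2,000 per well had rested 6 h at 37 C/5% CO2 and then received pin-tooled compounds in DMSO for 18 h at 37 C.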
# [5] = qHTS assay to identify small molecule agonists of the estrogen related receptor (ERR) signaling pathway from Tox21 library (AID 1224849; calls by dose curve; also: nearly all actives have a fitted effect of over 15% in size); settings: ERR reporter cell line, ONE-Glo luciferase, 18 h
# In short: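 ERR reporter cells (NTP line) pre-incubated 6 hours at 37 C, then exposed to compounds for 18 hours at 37 C. ONE-Glo luciferase luminescence was read after 30 minutes at room temperature.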
# [6] = qHTS RealTime-Glo MT Cell Viability Assay in HepG2 cells - 24 hour (AID 1224867); also: nearly all actives have a fitted effect of over 50% in size
# In short: (§1)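 HepG2 cells (600/well) were dispensed with RealTime-Glo reagents, incubated 5 h at 37 °C, then treated with compounds in DMSO for up to 40 h. Nonlytic NanoLuc luminescence reflecting viable cells was read at each stated time point.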
# [7] = qHTS RealTime-Glo MT Cell Viability Assay in HEK293 cells - 32 hour (AID 1224868); also: nearly all actives have a fitted effect of over 50% in size; also: potency is read from the fitted curve at half-maximal effect
# In short: (§2)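 HEK293 cells seeded with NanoLuc/prosubstrate reagent, rested 5 h at 37 C, then dosed and kept at 37 C up to 40 h. Nonlytic real-time luminescence from viable cells read at 0, 8, 16, 24, 32 and 40 h.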
# [8] = A CellTox Green Cytotoxicity Assay to monitor cytotoxicity in HEK293 cells - 0 hour (AID 1224869); also: nearly all actives have a fitted effect of over 50% in size
# In short: (§3)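 HEK293 cells, 600/well, were preincubated 5 hours and then exposed to compounds at 37 C for up to 40 hours. A cell-impermeant cyanine dye staining dead-cell DNA was read by fluorescence at 0, 8, 16, 24, 32 and 40 h time points.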
# [9] = qHTS RealTime-Glo MT Cell Viability Assay in HepG2 cells - 40 hour (AID 1224870); also: nearly all actives have a fitted effect of over 50% in size
# In short: (§4)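 Real-time viability: cells seeded at 600 per well together with NanoLuc and cell-permeant prosubstrate, compounds added after 5 h incubation. Luminescence tracked at 0, 8, 16, 24, 32 and 40 h of exposure.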
# [10] = A CellTox Green Cytotoxicity Assay to monitor cytotoxicity in HEK293 cells - 40 hour (AID 1224871); also: nearly all actives have a fitted effect of over 45% in size; also: potency is read from the fitted curve at half-maximal effect
# In short: as §3
# [11] = qHTS RealTime-Glo MT Cell Viability Assay in HEK293 cells - 16 hour (AID 1224872); also: nearly all actives have a fitted effect of over 50% in size; also: potency is read from the fitted curve at half-maximal effect
# In short: as §2
# [12] = qHTS RealTime-Glo MT Cell Viability Assay in HepG2 cells - 8 hour (AID 1224873); also: nearly all actives have a fitted effect of over 55% in size
# In short: as §4
# [13] = qHTS RealTime-Glo MT Cell Viability Assay in HEK293 cells - 40 hour (AID 1224874); settings: RealTime-Glo luminescence; max response: stronger effect = lower value; also: nearly all actives have a fitted effect of over 50% in size; also: potency is read from the fitted curve at half-maximal effect
# In short: (§5)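 600 cells/well were plated with the nonlytic NanoLuc/prosubstrate reagent, pre-incubated 5 h, then given 23 nL of compound in DMSO. Incubation at 37 C for 40 h, with luminescence from viable-cell-reduced substrate read repeatedly from 0 h.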
# [14] = A CellTox Green Cytotoxicity Assay to monitor cytotoxicity in HEK293 cells - 24 hour (AID 1224875); also: nearly all actives have a fitted effect of over 45% in size; also: potency is read from the fitted curve at half-maximal effect
# In short: as §3
# [15] = qHTS RealTime-Glo MT Cell Viability Assay in HepG2 cells - 32 hour (AID 1224877); also: nearly all actives have a fitted effect of over 55% in size
# In short: as §1
# [16] = A CellTox Green Cytotoxicity Assay to monitor cytotoxicity in HepG2 cells - 24 hour (AID 1224878); also: nearly all actives have a fitted effect of over 45% in size; also: potency is read from the fitted curve at half-maximal effect
# In short: (§6)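 HepG2 cells, 600/well, preincubated 5 h with CellTox Green dye, then exposed to Tox21 compounds in DMSO at 37 C for up to 40 h. Dead-cell DNA fluorescence read at the indicated time point.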
# [17] = A CellTox Green Cytotoxicity Assay to monitor cytotoxicity in HepG2 cells - 40 hour (AID 1224879); also: nearly all actives have a fitted effect of over 40% in size; also: potency is read from the fitted curve at half-maximal effect
# In short: as §6
# [18] = A CellTox Green Cytotoxicity Assay to monitor cytotoxicity in HepG2 cells - 16 hour (AID 1224876); also: nearly all actives have a fitted effect of over 45% in size; also: potency is read from the fitted curve at half-maximal effect
# In short: as §6
# [19] = qHTS RealTime-Glo MT Cell Viability Assay in HEK293 cells - 0 hour (AID 1224880)
# In short: as §5
# [20] = qHTS assay to identify small molecule agonists of H2AX (AID 1224845; active = well fitted activation curve with a large enough effect in the signal ratio in the repeat runs, not every such curve was filed as active; the % refers to the signal ratio; also: potency is read from the fitted curve at half-maximal effect)
# In short: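 Phospho-H2AX Ser139 measured by HTRF (ex 320 nm; em 665 and 620 nm) after 24 hr antibody incubation. Compounds, 15 concentrations, 0.76% DMSO, were applied to CHO-K1 cells for 3hr at 37C before lysis.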
# [21] = at 92.4 µM (top of the series) unless noted
smiles,measurement,setting,value
CCSC(C)CC1CC(=O)C(/C(CC)=N/OC/C=C/Cl)=C(O)C1 (stereo not given),Potency,[1],inactive
same,outcome,[2],inactive
same,Potency,[3],inactive
same,Potency,[4],inactive
same,"activity change, positive = activation",[5]; [21],-10.8% [at 42.5 µM] (inactive)
same,Potency,[6],inactive
same,Potency,[7],inactive
same,Potency,[8],inactive
same,Potency,[9],inactive
same,Potency,[10],inactive
same,Potency,[11],inactive
same,Potency,[12],inactive
same,max response,[13],0.0447% (inactive)
same,Potency,[14],inactive
same,Potency,[15],inactive
same,Potency,[16],inactive
same,Potency,[17],inactive
Cc1c(Cl)c(=O)oc2cc(OP(=O)(OCCCl)OCCCl)ccc12,Potency,[1],inactive
same,outcome,[2],inactive
same,Potency,[3],inactive
same,Potency,[6],inactive
same,Potency,[8],inactive
same,Potency,[9],inactive
same,Potency,[10],inactive
same,Potency,[14],inactive
same,Potency,[18],inactive
same,Potency,[15],inactive
same,Potency,[16],inactive
same,Potency,[17],inactive
same,Potency,[19],inactive
CC(=O)[O-].CC(=O)[O-].O.O.[Cd+2],Potency,[1],34.2 µM (active)
same,Potency,[20],62.7 µM (active)
same,Potency,[8],inactive
same,Potency,[9],inactive
same,Potency,[13],15.3 µM (active)
same,Potency,[16],48.3 µM (active)
same,Potency,[17],27.2 µM (active)
same,Potency,[19],inactive
ClC1=C(Cl)[C@]2(Cl)[C@H]3[C@H]([C@H]4C=C[C@H]3C4)[C@@]1(Cl)C2(Cl)Cl,Potency,[1],inactive
same,outcome,[2],inactive
same,Potency,[3],inactive
same,Potency,[6],inactive
same,Potency,[7],inactive
same,Potency,[9],inactive
same,Potency,[11],inactive
same,Potency,[12],inactive
same,max response,[13],-13.1% (inactive)
same,Potency,[14],inactive
same,Potency,[18],inactive
same,Potency,[15],inactive
same,Potency,[16],inactive
same,Potency,[17],inactive
same,Potency,[19],inactive
CCCCCCCCc1ccc(O)cc1,Potency,[1],39.1 µM (active)
same,Potency,[20],36 µM (active)
same,Potency,[7],5.53 µM (active)
same,Potency,[10],19.6 µM (active)
same,Potency,[11],4.39 µM (active)
same,Potency,[13],17 µM (active)
same,Potency,[14],17.5 µM (active)
same,Potency,[18],38 µM (active)
same,Potency,[16],19.6 µM (active)
same,Potency,[17],19.6 µM (active)
N#Cc1ccccc1Cl,Potency,[1],inactive
same,outcome,[2],inactive
same,Potency,[3],inactive
same,Potency,[4],inactive
same,"activity change, positive = activation",[5]; [21],1.91% (inactive)
same,Potency,[6],inactive
same,Potency,[7],inactive
same,Potency,[8],inactive
same,Potency,[9],inactive
same,Potency,[10],inactive
same,Potency,[11],inactive
same,Potency,[12],inactive
same,max response,[13],-1.15% (inactive)
same,Potency,[14],inactive
same,Potency,[18],inactive
same,Potency,[15],inactive
same,Potency,[16],inactive
same,Potency,[17],inactive
same,Potency,[19],inactive
N#CNC#N,Potency,[1],inactive
same,outcome,[2],inactive
same,Potency,[3],inactive
same,Potency,[6],inactive
same,Potency,[7],inactive
same,Potency,[8],inactive
same,Potency,[9],inactive
same,Potency,[10],inactive
same,Potency,[11],inactive
same,Potency,[12],inactive
same,max response,[13],1.5% (inactive)
same,Potency,[14],inactive
same,Potency,[18],inactive
same,Potency,[15],inactive
same,Potency,[16],inactive
same,Potency,[17],inactive
same,Potency,[19],inactive
COc1ccc(N)cc1N,Potency,[1],inactive
same,outcome,[2],inactive
same,Potency,[4],63.1 µM (active) and 14.7 µM (active)
same,"activity change, positive = activation",[5]; at 42.5 µM (top of the series),-34.8% (inactive)
same,"activity change, positive = activation",[5]; at 92.4 µM (top of the series),-69.2% (inactive)
same,Potency,[6],inactive
same,Potency,[7],45 µM (active)
same,Potency,[8],inactive
same,Potency,[9],inactive
same,Potency,[10],inactive
same,Potency,[11],35.8 µM (active)
same,Potency,[12],inactive
same,Potency,[13],50.5 µM (active)
same,max response,[13],-27.7% (inactive)
same,Potency,[14],inactive
same,Potency,[18],inactive
same,Potency,[15],inactive
same,Potency,[16],inactive
same,Potency,[17],inactive
CCc1ccccc1C,Potency,[1],inactive
same,outcome,[2],inactive
same,Potency,[3],inactive
same,Potency,[4],inactive
same,"activity change, positive = activation",[5]; [21],0.837% (inactive)
same,Potency,[6],inactive
same,Potency,[7],inactive
same,Potency,[8],inactive
same,Potency,[10],inactive
same,Potency,[11],inactive
same,Potency,[12],inactive
same,max response,[13],0.859% (inactive)
same,Potency,[14],inactive
same,Potency,[18],inactive
same,Potency,[15],inactive
same,Potency,[16],inactive
same,Potency,[17],inactive
same,Potency,[19],inactive
CCS(=O)(=O)c1cccnc1S(=O)(=O)NC(=O)Nc1nc(OC)cc(OC)n1,Potency,[1],inactive
same,outcome,[2],inactive
same,Potency,[3],inactive
same,Potency,[4],inactive
same,"activity change, positive = activation",[5]; [21],6.39% (inactive)
same,Potency,[6],inactive
same,Potency,[7],inactive
same,Potency,[8],inactive
same,Potency,[9],inactive
same,Potency,[10],inactive
same,Potency,[11],inactive
same,Potency,[12],inactive
same,max response,[13],6.92% (inactive)
same,Potency,[14],inactive
same,Potency,[18],inactive
same,Potency,[15],inactive
same,Potency,[16],inactive
same,Potency,[17],inactive
CCOP(=S)(OCC)SCS(=O)(=O)C(C)(C)C,Potency,[1],inactive
same,outcome,[2],inactive
same,Potency,[3],inactive
same,Potency,[6],inactive
same,Potency,[7],inactive
same,Potency,[8],inactive
same,Potency,[9],inactive
same,Potency,[10],inactive
same,Potency,[11],inactive
same,Potency,[12],inactive
same,max response,[13],-15.1% (inactive)
same,Potency,[14],inactive
same,Potency,[18],inactive
same,Potency,[15],inactive
same,Potency,[16],inactive
same,Potency,[17],inactive
same,Potency,[19],inactive
C[C@H]1O[C@@H](O[C@H]2[C@@H](O)C[C@H](O[C@H]3[C@@H](O)C[C@H](O[C@H]4CC[C@@]5(C)[C@H](CC[C@@H]6[C@@H]5CC[C@]5(C)[C@@H](C7=CC(=O)OC7)CC[C@]65O)C4)O[C@@H]3C)O[C@@H]2C)C[C@H](O)[C@@H]1O,Potency,[1],98.3 nM (active) and 190 nM (active)
same,outcome,[2],inactive
same,Potency,[3],inactive
same,Potency,[4],inactive
same,"activity change, positive = activation",[5]; [21],-72.7% [at 42.5 µM] (inactive) and -65% [at 42.5 µM] (active)
same,Potency,[6],inactive
same,Potency,[7],31.1 nM (active) and 95.2 nM (active)
same,Potency,[9],inactive
same,Potency,[10],inactive
same,Potency,[11],0.0952 µM (active)
same,Potency,[12],inactive
same,Potency,[13],31.1 nM (active) and 95.2 nM (active)
same,Potency,[14],inactive
same,Potency,[18],inactive
same,Potency,[15],inactive
same,Potency,[16],inactive
same,Potency,[17],inactive
same,Potency,[19],inactive
CC(=O)/C=C/c1ccc2c(c1)OCO2,Potency,[1],inactive
same,outcome,[2],inactive
same,Potency,[4],43.5 µM (active)
same,"activity change, positive = activation",[5]; [21],-46.7% (inactive)
same,Potency,[6],inactive
same,Potency,[7],inactive
same,Potency,[8],inactive
same,Potency,[9],inactive
same,Potency,[10],inactive
same,Potency,[11],inactive
same,max response,[13],-11.6% (inactive)
same,Potency,[14],inactive
same,Potency,[18],inactive
same,Potency,[15],inactive
same,Potency,[17],49.2 µM (active)
same,Potency,[19],inactive
